# Experimental data from PubChem BioAssay (NCATS).
# Inconclusive results are not listed. A number with no mark means an inactive call. Activity calls are given as the source filed them. The call rests on the fitted dose curve.
# Assay: qHTS assay for small molecule disruptors of the mitochondrial membrane potential - 5 hr assay (AID 651755); further: nearly all actives have a fitted effect of over 40% in size
# Conditions: JC-1-type ratio dye; series mostly up to 92.2 µM; ratio change, negative = disruption: at the top concentration
# Text: National Center for Advancing Translational Sciences [NCATS]
# NIH Chemical Genomics Center [NCGC]
# National Institutes of Environmental Health Sciences [NIEHS]
# National Toxicology Program [NTP]
# Mitochondrial membrane potential (MMP), one of the parameters for mitochondrial function, is generated by mitochondrial electron transport chain that creates an electrochemical gradient by a series of redox reactions. This gradient drives the synthesis of ATP, a crucial molecule for various cellular processes. Measuring MMP in living cells is commonly used to assess the effect of chemicals on mitochondrial function. […] The dye accumulates in the mitochondria of healthy cells as aggregates, with red fluorescence. The mitochondrial potential collapses and the dye can no longer accumulate in the mitochondria and remains in the cytoplasm in monomers, with green fluorescence.
# 2,000 HepG2 cells in 5 uL/well were dispensed into black, clear-bottom 1536-well plates using a Multidrop Combi (Thermo Scientific) dispenser. The assay plates were incubated overnight at 37C to allow cells to attach to the wells, followed by the transfer of 23 nL compound or DMSO vehicle by a pin tool (Kalypsys). The plates were incubated for 5 hr at 37C and 5% CO2, followed by the addition of 5 uL of 2X Mito-MPS dye (BD Biosciences) into each well using Flying Reagent Dispenser (Aurora Discovery) and then following 30 min incubation at 37C. Fluorescence intensity (490nm excitation and 535nm emission for monomers; and 540nm excitation and 590nm emissions for aggregates) was measured using an Envision plate reader.
# On the % scale 0 is the no-effect control and ±100 the full control effect; potency means the concentration at half of the fitted maximal effect.
Structure (SMILES),"ratio change, negative = disruption [%]",Potency
ClC(Cl)C(Cl)Cl,-3.25,
Nc1c(Cl)cc([N+](=O)[O-])cc1Cl,,42.2 µM (active)
ClCc1ccccc1,5.4,
c1ccc(Nc2ccc(Nc3ccccc3)cc2)cc1,,59.6 µM (active)
Cc1ccc2c(C)cccc2c1,-6.3,
[O-][Cl+2]([O-])O,7.26,
O=C(O)C(Br)CBr (stereo not given),3.11,
Nn1cnnc1,2.52,
CCC[N+](=O)[O-],2.63,
C=CC(=O)OC,-4.17,
O=C(O)c1cc(Cl)ccc1Cl,-3.86,
O=C(O)CCl,3.57,
O=[N+]([O-])c1cc(Cl)c(Cl)c(Cl)c1,5.08,
Nc1ccc([N+](=O)[O-])cc1N,-17,
N#CCc1ccccc1,1.56,
Clc1cc(Cl)c(Cl)c(Cl)c1,0.0998,
c1ccc(OCC2CO2)cc1 (stereo not given),0.0284,
NC1CCC(CC2CCC(N)CC2)CC1 (stereo not given),0.943,
C=CCBr,3.46,
N#CC(Br)Br,1.59,

Structure (SMILES),"ratio change, negative = disruption [%]",Potency
CCCCOC(C)=O,2.67,
CC(C)(Cl)Cl,0.306,
N#CC(O)c1ccccc1 (stereo not given),-2.99,
CCCN(CCC)c1c([N+](=O)[O-])cc(C(F)(F)F)cc1[N+](=O)[O-],0.804,
CC(Cl)(Cl)Cl,-0.692,
CCOP(=O)(OCC)OCC,2.33,
CCOC(=O)C1OC1(C)c1ccccc1 (stereo not given),-9.22,
CC(C)(COCC1CO1)COCC1CO1 (stereo not given),5.21,
O=c1ccc(=O)[nH][nH]1,-11.2,
Cc1cccc(C)c1N,5.83,
C=COC(C)=O,-0.799,
ClCCCCl,-8.04,
O=C(O)C(Br)Br,5.34,
CC(C)CC(C)N (stereo not given),-7.72,
ClP(Cl)(Cl)(Cl)Cl,0.0446,
CN=C=O,6.38,
O=[N+]([O-])c1ccccc1CCl,0.82,
CCOC(=O)CBr,4.16,
C1CC2OC2CC1C1CO1 (stereo not given),-1.16,
C=C(C)CCl,-1.45,
